Data: the supplement of paper PMC3334620
Whole data set: some 33,000 sequences, median “E-score (-0.5 to 0.5)” near -0.017, cut for the highest 2% near 0.3. Many of the other results were omitted from the sample, so the highest values are more common in it than they were.

The sequences below were run against T1, Sut1 (UniProt P53032) (assay: PBM E-score (8-mer binding enrichment) (E-score (-0.5 to 0.5)); higher = stronger / more preferred TF binding). Conditions: protein concentration: 200 nM; construct: GST-full length.
T1 sequence: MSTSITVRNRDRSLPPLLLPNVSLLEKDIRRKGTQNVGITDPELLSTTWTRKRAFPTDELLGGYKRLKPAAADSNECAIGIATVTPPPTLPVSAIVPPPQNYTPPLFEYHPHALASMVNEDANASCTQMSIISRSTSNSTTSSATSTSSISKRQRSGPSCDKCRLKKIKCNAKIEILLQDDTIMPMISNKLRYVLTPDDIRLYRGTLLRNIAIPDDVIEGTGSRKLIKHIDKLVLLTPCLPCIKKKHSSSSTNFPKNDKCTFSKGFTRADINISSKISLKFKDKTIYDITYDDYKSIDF
Experimental: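 Universal 'all 10-mer' protein binding microarrays (Agilent AMADID 015681) probed with GST-tagged S. cerevisiae TFs (full-length or DBD) made by in vitro transcription/translation (PURExpress), about 100-200 nM. Bound TF was detected with fluorescent anti-GST. Each ungapped 8-mer (which stands for itself and its reverse complement) is scored by the PBM enrichment score (E-score), a modified Wilcoxon-Mann-Whitney statistic from -0.5 to +0.5, computed with the Universal PBM Analysis Suite. Scale: above 0.35 generally sequence-specific binding.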
In the case of GCATTATA, the “PBM E-score” value is reported as 0.118.
For AGCGGAGA, the “PBM E-score” value was 0.325.
With TGAACCCA the “PBM E-score” value was -0.00171.
In the case of AGGTCGAG, the “PBM E-score” value is reported as -0.257.
With AGTAGAGG the “PBM E-score” value was -0.308.
For CTTGAAAA, the “PBM E-score” value was 0.0874.
In the case of CGGAGTAC, the “PBM E-score” value is reported as 0.487.
CACCGGAG was tested, and the “PBM E-score” value was 0.437.
With TGGCGACA the “PBM E-score” value was -0.207.
For GCTCGATA, the “PBM E-score” value was -0.105.
CGTCCGAG was tested, and the “PBM E-score” value was 0.149.
With ATTGAAAA the “PBM E-score” value was 0.213.
In the case of AATCACGT, the “PBM E-score” value is reported as -0.0474.
AAAATAAA was tested, and the “PBM E-score” value was 0.347.
With CAAGATTA the “PBM E-score” value was 0.132.
In the case of ACGGAGTA, the “PBM E-score” value is reported as 0.473.
For GTGCTACA, the “PBM E-score” value was -0.0297.
In the case of CCTACTCA, the “PBM E-score” value is reported as 0.021.
In the case of CCCTCAGA, the “PBM E-score” value is reported as -0.309.
With AGTCCGGC the “PBM E-score” value was 0.467.
In the case of ACCCCGAT, the “PBM E-score” value is reported as 0.342.
With AAATCCGC the “PBM E-score” value was -0.0542.
CCCCCGAG was tested, and the “PBM E-score” value was -0.343.
In the case of AATTATAC, the “PBM E-score” value is reported as 0.308.
For AGTATATC, the “PBM E-score” value was 0.12.
In the case of AATTCGGG, the “PBM E-score” value is reported as 0.17.
CGGATCAA was tested, and the “PBM E-score” value was 0.16.
TGGATAAA was tested, and the “PBM E-score” value was 0.263.
In the case of CGCGGAGC, the “PBM E-score” value is reported as 0.26.
With ACAACTCA the “PBM E-score” value was 0.13.
GAACCGCA was tested, and the “PBM E-score” value was 0.0646.
In the case of ATGTCCGG, the “PBM E-score” value is reported as 0.451.
AAAGTTTA was tested, and the “PBM E-score” value was 0.203.
ATCTATAG was tested, and the “PBM E-score” value was 0.11.
For CGCCATTA, the “PBM E-score” value was 0.0246.
AGAACCTC was tested, and the “PBM E-score” value was -0.0985.
With ATTTTCCC the “PBM E-score” value was -0.105.
For CGCCGATA, the “PBM E-score” value was -0.197.
For AATCCGGT, the “PBM E-score” value was 0.258.
CCTCGGAC was tested, and the “PBM E-score” value was 0.412.
With GAGGTGGA the “PBM E-score” value was -0.151.
With CTAGGTGA the “PBM E-score” value was -0.168.
In the case of ACCCGGAT, the “PBM E-score” value is reported as -0.107.
With GCGGAGGA the “PBM E-score” value was -0.161.
In the case of TGGAGCAA, the “PBM E-score” value is reported as -0.0175.
For ACCACTCA, the “PBM E-score” value was -0.156.
In the case of CATTCCGG, the “PBM E-score” value is reported as 0.194.
CCGGAATA was tested, and the “PBM E-score” value was 0.294.
For ATTCAGGA, the “PBM E-score” value was 0.0993.
With GCGACTAA the “PBM E-score” value was -0.0293.
For GTTTAAAC, the “PBM E-score” value was 0.31.
CAGCTCCG was tested, and the “PBM E-score” value was 0.461.
ATTTTGTG was tested, and the “PBM E-score” value was 0.239.
TCGGAGAA was tested, and the “PBM E-score” value was 0.436.
GACTTATC was tested, and the “PBM E-score” value was -0.0236.
With AGGGACTC the “PBM E-score” value was -0.186.
In the case of AAAACGCA, the “PBM E-score” value is reported as -0.0411.
In the case of ACCGACAC, the “PBM E-score” value is reported as 0.0514.
For GTGTTTCA, the “PBM E-score” value was 0.0164.
In the case of TCTGGTAA, the “PBM E-score” value is reported as -0.0251.
With AAGCGACC the “PBM E-score” value was 0.0829.
For AATCGGTG, the “PBM E-score” value was 0.0417.
In the case of GATCCGTA, the “PBM E-score” value is reported as -0.02.
AATTCCCA was tested, and the “PBM E-score” value was 0.0113.
For AGATTGAG, the “PBM E-score” value was 0.0927.
For AATTATAT, the “PBM E-score” value was 0.212.
GCCTGGCA was tested, and the “PBM E-score” value was -0.3.
With GAGACCCC the “PBM E-score” value was -0.146.
In the case of TCCGACAA, the “PBM E-score” value is reported as 0.337.
With ACTTGGGG the “PBM E-score” value was -0.203.
In the case of TTAAATAA, the “PBM E-score” value is reported as 0.259.
With GATGAAGC the “PBM E-score” value was -0.0232.
In the case of ACCTCAGC, the “PBM E-score” value is reported as -0.106.
In the case of ATATCGGG, the “PBM E-score” value is reported as -0.0571.
For ATTCTCCA, the “PBM E-score” value was -0.0299.
For ATTCGGGC, the “PBM E-score” value was -0.0696.
For GACTCGGA, the “PBM E-score” value was 0.33.
For CAATCTCG, the “PBM E-score” value was -0.097.
In the case of CAGGTCCC, the “PBM E-score” value is reported as -0.182.
For CTTCGGTA, the “PBM E-score” value was 0.0563.
With CCGATAAG the “PBM E-score” value was 0.111.
With CTTCACTA the “PBM E-score” value was 0.252.
In the case of GGGAGTCA, the “PBM E-score” value is reported as -0.126.
GCTTCCGA was tested, and the “PBM E-score” value was 0.303.
With ATCCTAAG the “PBM E-score” value was -0.175.
For CACGGTAA, the “PBM E-score” value was 0.0752.
